# Reference: PubChem BioAssay AID1159580 (chemical genetic matrix, 2015)
# Out of some 5,500 compounds screened, about 2,000 (36%) were called active. Not shown: some 18% with an inconclusive outcome. Some of the results follow. Values without a mark were called inactive. No stated cut-off is given here; in the data, active means normalized growth mostly below about 0.91 (no sharp cut-off); inconclusive means no clear call, values can overlap the other calls; inactive means mostly above about 0.92.
# Experiment: chemical genetic growth profiling, strain panel (AID 1159580);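 further: tested at 20 µM; growth read once vehicle control cultures reached saturation at 30 °C; 1 = growth at the plate median or of vehicle wells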
# Conditions: growth OD
smiles,measurement,setting,value
CCC(=O)OCC(=O)C1(OC(=O)CC)C(C)CC2C3CCC4=CC(=O)C=CC4(C)C3(Cl)C(O)CC21C (configuration not stated),normalized growth,"S. cerevisiae deletion strains, locus YJR043C, strain POL32, stronger effect = lower value",1.03
same,normalized growth,"S. cerevisiae deletion strains, locus YJR066W, strain TOR1, stronger effect = lower value",0.995
same,normalized growth,"S. cerevisiae deletion strains, locus YKL009W, strain mrt4, stronger effect = lower value",1
same,normalized growth,"S. cerevisiae deletion strains, locus YKL068W, stronger effect = lower value",0.989
same,normalized growth,"S. cerevisiae deletion strains, locus YKL085W, strain MDH1 (second series), stronger effect = lower value",0.997
same,normalized growth,"S. cerevisiae deletion strains, locus YKL085W, strain MDH1, stronger effect = lower value",0.997
same,normalized growth,"S. cerevisiae deletion strains, locus YKL160W, strain elf1, stronger effect = lower value",0.964
same,normalized growth,"S. cerevisiae deletion strains, locus YKR001C, strain vps1, stronger effect = lower value",0.992
same,normalized growth,"S. cerevisiae deletion strains, locus YKR026C, strain gcn3, stronger effect = lower value",0.983
same,normalized growth,"S. cerevisiae deletion strains, locus YKR091W, strain srl3, stronger effect = lower value",0.983
same,normalized growth,"S. cerevisiae deletion strains, locus YLL001W, strain dnm1, stronger effect = lower value",0.927
same,normalized growth,"S. cerevisiae deletion strains, locus YLL026W, stronger effect = lower value",0.989
same,normalized growth,"S. cerevisiae deletion strains, locus YLL041C, strain sdh2, stronger effect = lower value",0.977
same,normalized growth,"S. cerevisiae deletion strains, locus YLR027C, strain aat2, stronger effect = lower value",0.962
same,normalized growth,"S. cerevisiae deletion strains, locus YLR039C, strain RIC1, stronger effect = lower value",1.02
same,normalized growth,"S. cerevisiae deletion strains, locus YLR058C, strain SHM2, stronger effect = lower value",1.02
same,normalized growth,"S. cerevisiae deletion strains, locus YLR102C, strain apc9, stronger effect = lower value",0.994
same,normalized growth,"S. cerevisiae deletion strains, locus YLR113W, strain HOG1, stronger effect = lower value",1.07
same,normalized growth,"S. cerevisiae deletion strains, locus YLR221C, strain rsa3, stronger effect = lower value",1.01
same,normalized growth,"S. cerevisiae deletion strains, locus YLR258W, strain gsy2, stronger effect = lower value",0.993
same,normalized growth,"S. cerevisiae deletion strains, locus YLR262C, strain YPT6 (second series), stronger effect = lower value",0.915
same,normalized growth,"S. cerevisiae deletion strains, locus YLR262C, strain YPT6, stronger effect = lower value",1.07
same,normalized growth,"S. cerevisiae deletion strains, locus YLR268W, strain sec22, stronger effect = lower value",0.985
same,normalized growth,"S. cerevisiae deletion strains, locus YLR320W, strain mms22, stronger effect = lower value",0.983
same,normalized growth,"S. cerevisiae deletion strains, locus YLR330W, strain CHS5, stronger effect = lower value",1.02
same,normalized growth,"S. cerevisiae deletion strains, locus YLR342W, strain FKS1 (second series), stronger effect = lower value",1.05
same,normalized growth,"S. cerevisiae deletion strains, locus YLR342W, strain FKS1, stronger effect = lower value",0.977
same,normalized growth,"S. cerevisiae deletion strains, locus YLR357W, strain rsc2, stronger effect = lower value",1.03
same,normalized growth,"S. cerevisiae deletion strains, locus YLR370C, strain arc18, stronger effect = lower value",0.963
same,normalized growth,"S. cerevisiae deletion strains, locus YLR371W, strain rom2, stronger effect = lower value",0.992
same,normalized growth,"S. cerevisiae deletion strains, locus YLR384C, strain iki3, stronger effect = lower value",0.958
same,normalized growth,"S. cerevisiae deletion strains, locus YLR418C, strain cdc73, stronger effect = lower value",0.984
same,normalized growth,"S. cerevisiae deletion strains, locus YML016C, strain PPZ1, stronger effect = lower value",1.02
same,normalized growth,"S. cerevisiae deletion strains, locus YML032C, strain rad52, stronger effect = lower value",0.994
same,normalized growth,"S. cerevisiae deletion strains, locus YML120C, strain ndi1, stronger effect = lower value",0.958
same,normalized growth,"S. cerevisiae deletion strains, locus YML124C, strain tub3, stronger effect = lower value",0.985
same,normalized growth,"S. cerevisiae deletion strains, locus YMR058W, strain fet3, stronger effect = lower value",0.986
same,normalized growth,"S. cerevisiae deletion strains, locus YMR078C, strain ctf18, stronger effect = lower value",0.992
same,normalized growth,"S. cerevisiae deletion strains, locus YMR125W, strain sto1, stronger effect = lower value",0.988
same,normalized growth,"S. cerevisiae deletion strains, locus YMR129W, stronger effect = lower value",0.976
same,normalized growth,"S. cerevisiae deletion strains, locus YMR205C, strain PFK2, stronger effect = lower value",0.965
same,normalized growth,"S. cerevisiae deletion strains, locus YMR223W, strain ubp8, stronger effect = lower value",1
same,normalized growth,"S. cerevisiae deletion strains, locus YMR231W, strain pep5, stronger effect = lower value",0.971
same,normalized growth,"S. cerevisiae deletion strains, locus YMR307W, strain GAS1, stronger effect = lower value",1.09
same,normalized growth,"S. cerevisiae deletion strains, locus YNL067W, strain RPL9B, stronger effect = lower value",0.996
same,normalized growth,"S. cerevisiae deletion strains, locus YNL071W, strain lat1, stronger effect = lower value",0.989
same,normalized growth,"S. cerevisiae deletion strains, locus YNL183C, strain NPR1, stronger effect = lower value",0.983
same,normalized growth,"S. cerevisiae deletion strains, locus YNL209W, strain ssb2, stronger effect = lower value",0.997
same,normalized growth,"S. cerevisiae deletion strains, locus YNL233W, strain BNI4, stronger effect = lower value",1
same,normalized growth,"S. cerevisiae deletion strains, locus YNL248C, strain rpa49, stronger effect = lower value",0.973
same,normalized growth,"S. cerevisiae deletion strains, locus YNL250W, strain rad50, stronger effect = lower value",1
same,normalized growth,"S. cerevisiae deletion strains, locus YNL271C, strain bni1, stronger effect = lower value",0.988
same,normalized growth,"S. cerevisiae deletion strains, locus YNL298W, strain CLA4, stronger effect = lower value",0.991
same,normalized growth,"S. cerevisiae deletion strains, locus YNL307C, strain MCK1, stronger effect = lower value",0.981
same,normalized growth,"S. cerevisiae deletion strains, locus YNL322C, strain KRE1 (second series), stronger effect = lower value",0.971
same,normalized growth,"S. cerevisiae deletion strains, locus YNR049C, strain mso1, stronger effect = lower value",0.982
same,normalized growth,"S. cerevisiae deletion strains, locus YNR052C, strain pop2, stronger effect = lower value",0.994
same,normalized growth,"S. cerevisiae deletion strains, locus YOL012C, strain htz1",1.1
same,normalized growth,"S. cerevisiae deletion strains, locus YOL147C, strain pex11, stronger effect = lower value",0.986
same,normalized growth,"S. cerevisiae deletion strains, locus YOR001W, strain rrp6, stronger effect = lower value",0.952
same,normalized growth,"S. cerevisiae deletion strains, locus YOR061W, strain CKA2, stronger effect = lower value",1.02
same,normalized growth,"S. cerevisiae deletion strains, locus YOR069W, strain VPS5, stronger effect = lower value",1.01
same,normalized growth,"S. cerevisiae deletion strains, locus YOR070C, strain gyp1, stronger effect = lower value",0.996
same,normalized growth,"S. cerevisiae deletion strains, locus YOR080W, strain dia2, stronger effect = lower value",0.954
same,normalized growth,"S. cerevisiae deletion strains, locus YOR083W, strain WHI5, stronger effect = lower value",0.946
same,normalized growth,"S. cerevisiae deletion strains, locus YOR106W, strain vam3, stronger effect = lower value",0.931
same,normalized growth,"S. cerevisiae deletion strains, locus YOR136W, strain idh2, stronger effect = lower value",0.979
same,normalized growth,"S. cerevisiae deletion strains, locus YOR144C, strain elg1, stronger effect = lower value",0.991
same,normalized growth,"S. cerevisiae deletion strains, locus YOR184W, strain ser1, stronger effect = lower value",0.986
same,normalized growth,"S. cerevisiae deletion strains, locus YOR231W, strain MKK1, stronger effect = lower value",1.05
same,normalized growth,"S. cerevisiae deletion strains, locus YOR265W, strain rbl2, stronger effect = lower value",0.985
same,normalized growth,"S. cerevisiae deletion strains, locus YOR270C, strain vph1, stronger effect = lower value",0.757 (active)
same,normalized growth,"S. cerevisiae deletion strains, locus YOR290C, strain snf2, stronger effect = lower value",1
same,normalized growth,"S. cerevisiae deletion strains, locus YOR316C, strain cot1, stronger effect = lower value",0.991
same,normalized growth,"S. cerevisiae deletion strains, locus YPL051W, strain arl3, stronger effect = lower value",0.986
same,normalized growth,"S. cerevisiae deletion strains, locus YPL055C, strain LGE1, stronger effect = lower value",1.01
same,normalized growth,"S. cerevisiae deletion strains, locus YPL078C, strain atp4, stronger effect = lower value",0.921
same,normalized growth,"S. cerevisiae deletion strains, locus YPL106C, strain sse1, stronger effect = lower value",1.06
same,normalized growth,"S. cerevisiae deletion strains, locus YPL240C, strain hsp82, stronger effect = lower value",0.976
same,normalized growth,"S. cerevisiae deletion strains, locus YPL241C, strain CIN2, stronger effect = lower value",1.02
same,normalized growth,"S. cerevisiae deletion strains, locus YPL256C, strain CLN2, stronger effect = lower value",1.05
same,normalized growth,"S. cerevisiae deletion strains, locus YPR119W, strain clb2, stronger effect = lower value",0.988
same,normalized growth,"S. cerevisiae deletion strains, locus YPR141C, strain kar3, stronger effect = lower value",0.988
same,normalized growth,"S. cerevisiae deletion strains, locus YPR163C, strain tif3, stronger effect = lower value",0.995
same,normalized growth,"S. cerevisiae deletion strains, locus YPR167C, strain met16, stronger effect = lower value",0.993
same,normalized growth,"S. cerevisiae deletion strains, strain wtn01, stronger effect = lower value",0.977
same,normalized growth,"S. cerevisiae strains, strain wild type, stronger effect = lower value",1.02
